Source: PubChem
A1 inh: inhibitors of the anti-apoptotic protein A1, read as caspase activation; MEF A1-2A-BIM cells, Caspase-Glo 3/7 luminescence, 3 h; percent of clofoctol response, vehicle zero; hit rate 0.066% among 330,000; caspase activation, % (test concentration not listed);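 active = over half of replicate activation scores above 10%, or exactly half above 10 with the replicate mean above 10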
AHR act: activates the human aryl hydrocarbon receptor; AHR-responsive luciferase reporter cells, luminescence; activation, % at 5 µM; hit rate 2.5% among 320,000; AID 2796; in the data active = activation above about 47%;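 note: 0% = vehicle wells and 100% = reference agonist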
Efflux pump inh: antifungal efflux pump inhibition, Nile Red retention; hit rate 0.44% among 330,000; AID 485275; inhibition, % at 10 µM; S. cerevisiae Candida pump triplex;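 active = plate passing quality check with inhibition over a set limit, or well fluorescence over plate mean plus 4 SD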;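 note: Nile Red retained in pooled yeast measured as flow cytometry median fluorescence; 0% = buffer negative control and 100% = Enniatin B positive control; higher means more Nile Red kept so more efflux inhibition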
Mot1-301 SUMO: SUMOylation pathway inhibition by Mot1-301 growth rescue; S. cerevisiae Mot1-301 growth rescue, ATP luminescence, 38.5C; percent above DMSO median, 100 means doubled; growth rescue, % at 18.8 µM; hit rate 1% among 320,000; AID 2716;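 active = every valid replicate shows activation above 250% relative to neutral control wells; inactive = the rest, any valid replicate at or below 250%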;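 note: OY570 slx delta 5 strain wells were the positive control but not used for scaling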
VLA-4 inh: inhibition in a human VLA-4 binding assay; hit rate 0.2% among 330,000; VLA-4 expressing cells, ligand binding flow cytometry; inhibition, % (about 7 µM as worked out from the volumes in the protocol); P13612; in the data active = inhibition above about 50%
Target sequence (P13612 whole entry, looked up): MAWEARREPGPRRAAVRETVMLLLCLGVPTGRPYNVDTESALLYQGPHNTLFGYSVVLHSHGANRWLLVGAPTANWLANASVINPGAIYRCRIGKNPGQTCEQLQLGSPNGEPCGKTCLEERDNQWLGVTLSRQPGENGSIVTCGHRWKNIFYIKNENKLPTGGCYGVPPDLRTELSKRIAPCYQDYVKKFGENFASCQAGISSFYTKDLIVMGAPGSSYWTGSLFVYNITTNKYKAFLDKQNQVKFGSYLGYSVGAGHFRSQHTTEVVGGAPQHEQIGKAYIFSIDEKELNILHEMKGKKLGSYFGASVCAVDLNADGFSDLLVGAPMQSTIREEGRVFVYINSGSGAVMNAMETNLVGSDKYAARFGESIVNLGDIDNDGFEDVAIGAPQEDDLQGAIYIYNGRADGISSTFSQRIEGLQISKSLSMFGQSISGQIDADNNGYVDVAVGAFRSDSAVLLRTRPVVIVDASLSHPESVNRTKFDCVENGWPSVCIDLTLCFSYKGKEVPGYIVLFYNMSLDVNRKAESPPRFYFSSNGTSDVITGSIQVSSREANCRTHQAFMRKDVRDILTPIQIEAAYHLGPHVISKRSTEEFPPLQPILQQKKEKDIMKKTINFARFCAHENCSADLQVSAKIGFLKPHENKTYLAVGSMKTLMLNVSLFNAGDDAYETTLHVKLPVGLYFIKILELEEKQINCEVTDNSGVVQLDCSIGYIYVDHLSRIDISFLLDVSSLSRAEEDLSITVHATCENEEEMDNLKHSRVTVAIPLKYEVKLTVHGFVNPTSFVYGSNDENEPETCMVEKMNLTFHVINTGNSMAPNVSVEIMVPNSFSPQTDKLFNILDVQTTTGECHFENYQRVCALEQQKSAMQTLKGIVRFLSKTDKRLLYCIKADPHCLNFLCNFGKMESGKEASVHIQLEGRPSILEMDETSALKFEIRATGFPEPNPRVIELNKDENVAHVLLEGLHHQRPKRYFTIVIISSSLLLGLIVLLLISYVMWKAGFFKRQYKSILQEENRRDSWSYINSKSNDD
ALR inh: inhibitors of human sulfhydryl oxidase ALR | purified ALR, DTT oxidation, H2O2 HRP-luminol luminescence | inhibition, % (concentration not given with the values) | hit rate 3.8% among 290,000 | AID 485317;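 active = mean replicate inhibition above about 79%, with every replicate also reaching it, limit read from the data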
Cmpd fluor yeast: compound fluorescence in yeast efflux pump counter-screen; shares compounds with Efflux pump inh; S. cerevisiae AD/pABC3, flow cytometry; fluorescence ratio to DMSO, % at 10 µM; hit rate 4% among 1,700; AID 588517;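 active = fluorescence ratio to DMSO above its plate's cutoff, the plate mean ratio plus 5 SD, cut at about 210% in these data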;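 note: unstained yeast with no Nile Red so the signal is compound autofluorescence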
CaMdr1 efflux inh: blocks the Candida albicans Mdr1 efflux pump in yeast; shares compounds with Efflux pump inh; S. cerevisiae AD/CaMDR1, Nile Red efflux, flow cytometry; inhibition, % at 10 µM; hit rate 1% among 1,700; in the data active = inhibition above about 26%;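 note: 0% = DMSO vehicle and 100% = reference inhibitor; higher means more Nile Red retained so more efflux inhibition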
Cdr2 pump inh: inhibitors of Candida albicans Cdr2 efflux pump | shares compounds with Efflux pump inh | S. cerevisiae AD/CaCDR2, Nile Red retention, flow cytometry | Nile Red retention ratio vs DMSO, % at 10 µM | hit rate 4% among 1,700 | AID 588520; in the data active = Nile Red retention ratio vs DMSO above about 190%;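 note: higher ratio means more blocking of Cdr2 efflux of the dye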
Cdr1 pump inh: inhibitors of Candida albicans Cdr1 efflux pump; shares compounds with Efflux pump inh; S. cerevisiae AD/CaCDR1, Nile Red efflux, flow cytometry; inhibition, % at 10 µM; hit rate 1% among 1,700; AID 588522;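 active = inhibition above the screen-wide mean plus twice its standard deviation, cut at about 32% in these data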
* marks the source's active call; other numbers are inactive results. Hits are enriched below; roughly 7.2% of the tested compounds scored in any of these assays.

How did CCC(C)n1cnc2c(c1=O)c1nc3ccccc3nc1n2Cc1ccc(OC)cc1 (centres undefined) do in these assays?
A1 inh: 0.0; AHR act: -0.2; Efflux pump inh: 69.5*; Mot1-301 SUMO: 31.2; VLA-4 inh: 3.6; ALR inh: -8.2; Cmpd fluor yeast: 100.0; CaMdr1 efflux inh: 0.4; Cdr2 pump inh: 122.6; Cdr1 pump inh: 1.2

How did CCN1CCN(c2cc(SC(C)C)nc(-c3ccc(OC)cc3)n2)CC1 do in these assays?
Cmpd fluor yeast: 105.7; CaMdr1 efflux inh: -0.2; Cdr2 pump inh: 103.8; Cdr1 pump inh: -0.1

Results for CN1C(=O)CC(c2ccccc2)CC1=O ?
A1 inh: 1.3; AHR act: -4.6; Efflux pump inh: 0.0; Mot1-301 SUMO: 4.3; VLA-4 inh: 7.9; ALR inh: -1.9

Results for COc1ccc(C2C(C(C)=O)=C(O)C(=O)N2CCc2c[nH]c3ccccc23)cc1OC (centres undefined) ?
A1 inh: -1.0; AHR act: 2.0; Efflux pump inh: 0.1; Mot1-301 SUMO: 3.8; VLA-4 inh: 3.4; ALR inh: -16.0

Results for O=C(NNC(=O)c1ccc(NC(=O)C2CC2)cc1)c1ccc(F)cc1 ?
A1 inh: 0.8; Efflux pump inh: 0.0; Mot1-301 SUMO: 9.7; VLA-4 inh: 2.6; ALR inh: -10.0

Results for Cc1cc(C)c2nc(-n3nc(C)cc3N)cc(C)c2c1 ?
A1 inh: 0.0; AHR act: 43.5; Efflux pump inh: 2.0*; Mot1-301 SUMO: 8.7; VLA-4 inh: 15.2; ALR inh: 71.6; Cmpd fluor yeast: 89.7; CaMdr1 efflux inh: -0.2; Cdr2 pump inh: 95.4; Cdr1 pump inh: -0.3

Results for Cc1cc(C[n+]2cc(Br)ccc2N)c2ncccc2c1 ?
A1 inh: 0.2; AHR act: 11.2; Efflux pump inh: 0.0; Mot1-301 SUMO: 0.1; VLA-4 inh: 1.4; ALR inh: -8.3

How did Cc1ccc(-c2c(C(=O)N/N=C/c3c[nH]c4ccccc34)nnn2-c2nonc2N)cc1 do in these assays?
A1 inh: 1.2; AHR act: 5.9; Efflux pump inh: -0.2; Mot1-301 SUMO: 10.2; VLA-4 inh: -18.4; ALR inh: 13.2

How did C/C(=N\NC(=O)CCCNc1ccccc1)c1ccncc1 do in these assays?
A1 inh: -0.4; AHR act: 5.7; Efflux pump inh: 1.1*; Mot1-301 SUMO: 428.6; VLA-4 inh: -8.7; ALR inh: 47.8; Cmpd fluor yeast: 96.6; CaMdr1 efflux inh: -0.1; Cdr2 pump inh: 106.3; Cdr1 pump inh: -0.1

What do the screens show for `CCCc1cc(C(=O)NNC(=S)Nc2cccc(C)c2)cs1`?
A1 inh: 0.9; AHR act: 8.5; Efflux pump inh: 0.0; Mot1-301 SUMO: 24.1; VLA-4 inh: -9.2

How did COc1cc(/C=N/Nc2ccccc2C(F)(F)F)ccc1O do in these assays?
A1 inh: 0.8; AHR act: 2.4; Efflux pump inh: -0.2; Mot1-301 SUMO: -0.2; VLA-4 inh: 3.9; ALR inh: 12.4

What do the screens show for `Cc1c2ccncc2cc2c1[nH]c1ccccc12`?
Cmpd fluor yeast: 93.7; CaMdr1 efflux inh: 0.0; Cdr2 pump inh: 116.2; Cdr1 pump inh: 0.1

What do the screens show for `Cc1cc(Cl)c2oc(C(=O)NCC(C)(C)N3CCOCC3)c(C)c2c1`?
A1 inh: -0.1; AHR act: 18.5; Efflux pump inh: 0.6*; Mot1-301 SUMO: 8.9; VLA-4 inh: -3.0; ALR inh: 0.3; Cmpd fluor yeast: 128.1; CaMdr1 efflux inh: 0.0; Cdr2 pump inh: 102.2; Cdr1 pump inh: 0.2

What do the screens show for `CCOC(=O)c1nn(C)c(C)c1Cl`?
A1 inh: 0.3; AHR act: -4.3; Efflux pump inh: -0.2; Mot1-301 SUMO: -17.4; VLA-4 inh: -5.8; ALR inh: -1.0

How did O=C(O)C12CC3CC(C1)CC(n1ncc(NCc4ccccc4)c(Cl)c1=O)(C3)C2 do in these assays?
A1 inh: 0.1; AHR act: -3.2; Efflux pump inh: -0.3; Mot1-301 SUMO: 317.0; VLA-4 inh: -1.0; ALR inh: 2.8

Results for O=C(NC1CCN(S(=O)(=O)c2cccc(F)c2)CC1)c1cccc(F)c1 ?
A1 inh: 0.7; Efflux pump inh: 0.1; Mot1-301 SUMO: -18.8; VLA-4 inh: -2.5; ALR inh: 0.7

How did Oc1cccc(C(=S)N2CCC(Cc3ccccc3)CC2)c1 do in these assays?
A1 inh: -0.9; AHR act: 0.9; Efflux pump inh: -0.1; Mot1-301 SUMO: 10.4; VLA-4 inh: -0.6; ALR inh: 2.4

How did CN(C)/C=C(/C(=O)c1ccccc1)n1cncn1 do in these assays?
A1 inh: 0.5; AHR act: -2.4; Efflux pump inh: -0.1; Mot1-301 SUMO: 0.8; VLA-4 inh: 7.0; ALR inh: -2.6

Results for Nc1nc(SCCO)[nH]c(=O)c1NC(=O)c1ccco1 ?
A1 inh: -0.6; AHR act: 0.5; Efflux pump inh: 0.3; Mot1-301 SUMO: -17.5; VLA-4 inh: 2.5; ALR inh: 4.2
